Assay outcomes as filed in PubChem BioAssay.
FXIIa inh mix – inhibitors of human coagulation factor XIIa, pooled mixtures; P00748; purified FXIIa, fluorogenic substrate; inhibition, % at 5 µM; 62,000 compounds, 0.2% hits; AID 684;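 also: 0% = enzyme without compound and 100% = no enzyme blank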
hDAT+cocaine – changed human dopamine transporter uptake under cocaine IC80; Q01959; LLC-PK1 hDAT cells, [14C]-dopamine uptake with cocaine IC80; actives deviate in either direction; 110,000 compounds, 1.3% hits; B-score at 10 µM;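 active = Z score or B-score, a plate-position-corrected score, falls beyond the plate's 99.7% confidence bounds, in either direction; inactive = both scores lie inside the 99.7% bounds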;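 also: scored against the spread of the other compound wells on the same plate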
FXIa mix inh – blocks human factor XIa in pooled compound mixtures; P03951; purified FXIa, fluorogenic substrate; inhibition, % at 5 µM; 62,000 compounds, 0.19% hits;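 also: each value is inhibition by a whole ten-compound pool holding the compound; 0% = enzyme with no mixture and 100% = wells lacking enzyme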
M1 ag – M1 muscarinic receptor agonism; CHO-M1 cells, Fluo-4 calcium fluorescence, agonist mode; active compounds read high; B-score at 10 µM; 64,000 compounds, 3% hits;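 active = fluorescence rise, raw or as B-score row- and column-corrected plate score, outside the 99.7% band of its plate's samples, either direction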
M1 antagonist – M1 muscarinic receptor (rat) antagonism | P08482 | CHO-M1 cells, Fluo-4 calcium, ACh EC80 antagonist mode; active compounds read low | B-score at 10 µM | 64,000 compounds, 3.4% hits | AID 628;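 active = calcium fluorescence response, raw or row-and-column corrected B-score, differing from the plate sample mean either way at a set confidence level, mostly lower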
D1 allo mod – allosterically modulates the human D1 dopamine receptor; P21728; HEK293 D1, CRE-luciferase, dopamine EC30 potentiation; actives deviate in either direction; B-score at 10 µM; 58,000 compounds, 5.9% hits;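 active = luminescence count or its row- and column-corrected plate score outside the 99.7% band of the plate's sample wells, on either side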
Target sequence (P21728 whole entry, looked up): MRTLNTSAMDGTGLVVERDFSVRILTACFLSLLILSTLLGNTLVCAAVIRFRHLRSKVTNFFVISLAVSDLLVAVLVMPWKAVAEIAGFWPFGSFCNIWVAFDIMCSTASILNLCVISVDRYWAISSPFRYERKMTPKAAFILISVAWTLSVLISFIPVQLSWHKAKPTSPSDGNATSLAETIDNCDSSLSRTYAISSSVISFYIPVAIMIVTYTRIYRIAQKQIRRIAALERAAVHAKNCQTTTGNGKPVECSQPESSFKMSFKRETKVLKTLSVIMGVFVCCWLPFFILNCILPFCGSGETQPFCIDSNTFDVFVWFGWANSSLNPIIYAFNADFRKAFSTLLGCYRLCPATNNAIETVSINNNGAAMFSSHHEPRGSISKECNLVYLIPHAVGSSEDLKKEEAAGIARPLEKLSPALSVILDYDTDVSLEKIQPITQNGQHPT
M1 antag conf – M1 muscarinic receptor (rat) antagonism, confirmed | shares compounds with M1 antagonist | CHO-M1 cells, Fluo-4 calcium, ACh EC80 antagonism; active compounds read low | calcium response (max-min fluorescence) at 10 µM | 1,700 compounds, 43% hits;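 active = calcium response below the same-plate mean of wells given acetylcholine alone at its 80%-effect dose, minus 3 SD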;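 also: raw fluorescence intensity difference in arbitrary instrument units and not normalized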
mGluR4 antag – mGluR4 (human) activity, M1 antagonist secondary assay; fluorescence response (max-min) at 10 µM; 1,700 compounds, 0.9% hits; shares compounds with M1 antagonist; CHO-mGluR4 calcium flux, Fluo-4 fluorescence, glutamate EC80; active compounds read low; AID 678;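 active = fluorescence response below the plate's average for near-maximal glutamate wells, less 3 SD of those wells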;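 also: raw unnormalized fluorescence span taken in the window right after glutamate addition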
* = called active by the depositor; . = no result shown. A selection: hits, their analogues and other compounds. The true share with any hit is near 7.4%. Rule as the data show it, unless noted: active = inhibition above about 20% (passing the limit was not always enough); inactive = the rest.

SMILES	FXIIa inh mix	hDAT+cocaine	FXIa mix inh	M1 ag	M1 antagonist	D1 allo mod	M1 antag conf	mGluR4 antag
Cc1ccc(C(C)C)c(OCc2nc(-c3nonc3N)no2)c1	-2	-0.82	1	-1.8	-2.4*	.	566	256
COC(=O)c1cn(NC(=O)C2CCC(C(C)(C)C)CC2)c(=O)c2ccccc12 (configuration not stated)	.	1.4	.	.	.	.	.	.
Cc1ccc2occ(CN3CCN(c4ccccc4)CC3)c(=O)c2c1	4	-1.1	0	1.1	-3.4*	-0.16	508*	223
O=C(CSc1ccc(-c2ccc(F)cc2)nn1)N1CCCCC1	10	0.52	7	0.74	-0.093	-2.9	.	.
CCCSc1nnc(NC(=O)c2sc3nc(-c4cccs4)ccc3c2N)s1	-6	0.012	13	.	.	0.47	.	.
CCOc1ccc(CC(=O)Nc2c(C(=O)Nc3ccccc3)oc3ccccc23)cc1OCC	.	0.4	.	.	.	.	.	.
Clc1ccc(OCCOCCN2CCCCC2)c(Br)c1	.	-0.68	.	.	.	.	.	.
COC(=O)C1=CN(C2CC2)C=C(C(=O)OC)C1c1ccc(C(=O)OC)cc1	-10	1.8	-6	-0.58	-5.9*	1.4	188*	183
CCc1nc(N[C@@H](CC(C)C)C(=O)O)c2oc3ccccc3c2n1	.	-0.48	.	.	.	.	.	.
COc1ccc2cc(CN(CCO)C(=O)c3ccccc3F)c(=O)[nH]c2c1	-19	.	12	-0.0075	-2.7*	-0.23	670	249
O=C1CC(O)(C(F)F)Oc2ccc3ccccc3c21 (configuration not stated)	7	-0.29	3	-0.78	-2.6*	1.2	600	271
COc1ccc(S(=O)(=O)Cc2ccc(C(=O)N3CCN(c4cccc(C)c4C)CC3)o2)cc1	7	-0.34	11	1.3	-0.5	-0.66	.	.
Cc1oc(-c2ccc(Cl)cc2)nc1CN1CCC(C(=O)N2CCN(c3ccccn3)CC2)CC1	-1	.	-4	0.48	-3.2*	-0.79	385	236
Cn1c(SCc2ccc(Br)cc2)nnc1-c1cccs1	6	-0.23	7	0.4	-4.4*	-0.85	526	204
COc1ccccc1NC(=O)NC1(C(=O)N2CCC(O)CC2)CCCCC1	-17	-0.34	9	-0.026	0.36	3.8	.	.
CC(=O)NCCN1C(=O)C2C3c4ccccc4C(c4ccccc43)C2C1=O (configuration not stated)	.	0.55	.	.	.	.	.	.
COc1ccc2c(c1)O[C@H](c1ccc3c(c1)OCO3)[C@@H](O)C2=O	.	0.87	.	.	.	.	.	.
COC(=O)c1cc(NC(=O)C2COc3ccccc3O2)cc(C(=O)OC)c1 (configuration not stated)	-18	0.86	15	0.27	-13*	1.9	668	216
CCOC(=O)N1CCC(Nc2c(NCCN3CCN(Cc4ccccc4)CC3)c(=O)c2=O)CC1	10	-0.2	1	0.027	-6.7*	2.1	551	254
CCCCOC(=O)c1ccc(OC(=O)c2cccnc2)cc1	2	-0.045	9	-0.09	-5.1*	0.65	620	266
Cc1ccc(-c2cc(-c3ccc(Cl)cc3)c(C#N)c(N)n2)o1	-1	0.12	-2	-0.0047	2.4e-06	4.1	.	.
CN(CCC#N)CC(=O)Nc1ccc(NC(=O)CN(C)CCC#N)cc1	8	-0.94	-5	0.74	-14*	.	697	242
CC1(C)CC(=O)C(C=Nc2ccc(O)cc2)=C(O)C1	-20	0.031	7	-0.053	-2.2*	.	644	249
Cc1nc(NS(=O)(=O)c2cccs2)c2c3c(sc2n1)CCC3	1	0.76	4	0.15	-0.035	0.65	.	.
CCN(CC(=O)NCCc1ccc(S(N)(=O)=O)cc1)Cc1nc2ccccc2c(=O)[nH]1	7	-0.031	2	0.03	-2*	.	636	238
CC(C)C(=O)Nc1cccc(NC(=S)NC(=O)c2ccccc2Cl)c1	.	0.39	.	.	.	.	.	.
COc1ccc(Nc2nc(N3CCCC3)nc3ccccc23)c(OC)c1	9	-0.028	7	-0.69	-8.1*	-3.1	342*	188
